Measurements published in PubChem BioAssay (Tox21).
Unmarked numbers belong to inactive results. Results filed as inconclusive are left out. Entries that show only a call come without a potency. Calls of active or inactive are those of the source. Unless noted, calls come from the whole dose curve; as a rule, active = well fitted curve in the direction sought with a large enough effect in the repeat runs; inconclusive = weak or mixed curves; inactive = no such curve, though single readings can be large; an effect the other way counts as inactive or inconclusive.

Assays:
[1] = biological target: Progesterone receptor (Homo sapiens) (UniProt P06401); test: qHTS assay to identify small molecule antagonists of the progesterone receptor (PR) signaling pathway (AID 1346795; active = well fitted inhibition curve with a large enough effect in the signal ratio in the repeat runs, not every such curve was filed as active; the % refers to the signal ratio)
Summary of the method: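 PR-UAS-bla HEK293T cells carrying a UAS-driven beta-lactamase reporter were plated in medium with 2% charcoal-stripped FBS and rested 6 hr at 37C. Compounds were added with 1 nM R5020 (final) for 16 hr, then FRET substrate loaded 2 hr at room temperature.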

[2] = qHTS assay to identify small molecule antagonists of the progesterone receptor (PR) signaling pathway - cell viability counter screen (AID 1346798); note: series mostly up to about 92 µM; nearly all actives have a fitted effect of over 50% in size
Summary of the method: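 PR-UAS-bla HEK293T cells in medium with 2% charcoal-stripped FBS were treated with compounds plus R5020 for 16 hr at 37C. Cell viability was then read by CellTiter-Glo luminescence after 30 min at room temperature in the same wells.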

[3] = qHTS assay to identify small molecule agonists of the TGF-beta/Smad signaling pathway - cell viability counter screen (AID 1346829); note: top concentration of the series differs between compounds; nearly all actives have a fitted effect of over 45% in size
Summary of the method: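 In parallel with the Smad reporter read, viability of HEK 293T cells stably carrying SBE-bla is quantified by ATP luminescence following 5 hr compound treatment.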

[4] = qHTS assay to identify small molecule agonists of the TGF-beta/Smad signaling pathway (AID 1346859; active = well fitted activation curve with a large enough effect in the signal ratio in the repeat runs, not every such curve was filed as active; the % refers to the signal ratio; note: series mostly up to about 77 µM)
Summary of the method: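 HEK 293T cells stably carrying a beta-lactamase reporter driven by the Smad binding element were seeded overnight, exposed to DMSO-dissolved compounds for 5 hr at 37 C, 5% CO2, then loaded with FRET substrate for 2 hr at room temperature.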

[5] = Caspase-3/7 induction in HepG2 cells by small molecules, qHTS assay (AID 1346978); note: nearly all actives have a fitted effect of over 15% in size
Summary of the method: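 Caspase-3/7 induction was measured by Caspase-Glo 3/7 luminescence (30 min, room temperature) after a 17 hr compound exposure of wild-type HepG2 cells seeded at 2,000 per well and pre-incubated 5 hr.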

[6] = Caspase-3/7 induction in CHO-K1 cells by small molecules, qHTS cell viability counter screen (AID 1346979); note: nearly all actives have a fitted effect of over 35% in size; note: potency is the fitted concentration of half-maximal effect
Summary of the method: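 Wild-type CHO-K1 cells were seeded at 1,500 per well, rested 5hr at 37 C, then exposed to compounds in DMSO. After 16hr, CellTiter-Fluor reagent was added and fluorescence read 1hr later as the viability measure.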

[7] = Caspase-3/7 induction in CHO-K1 cells by small molecules, qHTS assay (AID 1346980); note: nearly all actives have a fitted effect of over 15% in size
Summary of the method: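 Luminescent Caspase-Glo 3/7 read (30min, room temperature) quantified apoptosis induction. Cells were wild-type CHO-K1, treated with compound for 17hr at 37 C and 5% CO2.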

[8] = Caspase-3/7 induction in HepG2 cells by small molecules, qHTS cell viability counter screen (AID 1346981); note: series mostly up to about 92 µM; nearly all actives have a fitted effect of over 30% in size
Summary of the method: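 Wild-type HepG2 cells (2,000/well) were allowed to settle for 5 hr at 37 C, 5% CO2, then dosed with compounds in DMSO by pin transfer. After 16 hr at 37 C, CellTiter-Fluor was added and fluorescence read 1 hr later.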

[9] = biological target: Nuclear receptor subfamily 1 group I member 2 (Homo sapiens) (UniProt O75469); test: Human pregnane X receptor (PXR) small molecule agonists, qHTS assay (AID 1346982); note: nearly all actives have a fitted effect of over 35% in size; note: potency is the fitted concentration of half-maximal effect
Summary of the method: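 PXR-Luc HepG2 cells (CYP3A4 promoter-driven luciferase) were seeded in medium with 5% charcoal-stripped FBS, left 5 hr at 37 C, then exposed to compounds in DMSO for 24 hr. Luminescence was read after ONE-Glo addition.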

[10] = biological target: Acetylcholinesterase (Homo sapiens) (UniProt P22303); test: Acetylcholinesterase (AChE) small molecule antagonists: colormetric cell-based qHTS assay (AID 1347395; calls by dose curve; note: nearly all actives have a fitted effect of over 30% in size; note: potency is the fitted concentration of half-maximal effect)
Summary of the method: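 SH-SY5Y cells, plated overnight at 37 C, were exposed to compounds for 30 min at 37 C and 5% CO2. Acetylthiocholine plus DTNB was then added, and thiocholine from endogenous AChE was quantified colorimetrically after 90 min at 37 C.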

[11] = biological target: Progesterone receptor (Homo sapiens) (UniProt P06401); test: qHTS assay to identify small molecule agonists of the progesterone receptor (PR) signaling pathway (AID 1346784; calls by dose curve; note: nearly all actives have a fitted effect of over 30% in size)
Summary of the method: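 PR-UAS-bla HEK 293T cells carrying a UAS-driven beta-lactamase reporter were seeded in medium with 2% charcoal-stripped FBS, preincubated 6 hr at 37C, then exposed to compounds in DMSO for 16 hr; agonism was read by LiveBLAzer B/G FRET fluorescence.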

[12] = biological target: Thyrotropin-releasing hormone receptor (Homo sapiens) (UniProt P34981); test: qHTS assay to identify small molecule antagonists of the thyrotropin-releasing hormone receptor (TRHR) signaling pathway (AID 1346877; active = well fitted inhibition curve with a large enough effect in the repeat runs, not every such curve was filed as active; note: series mostly up to about 51 µM)
Summary of the method: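 TRHR-expressing HEK293 cells were seeded, cultured 18 h at 37 °C, then loaded with calcium dye for 2 h. Compounds were pre-incubated 5 min at room temperature before 1 nM TRH (final) was added, and kinetic fluorescence was recorded for 3 min.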

[13] = biological target: Thyrotropin-releasing hormone receptor (Homo sapiens) (UniProt P34981); test: qHTS assay to identify small molecule agonists of the thyrotropin-releasing hormone receptor (TRHR) signaling pathway (AID 1346891; calls by dose curve; note: series mostly up to about 58 µM)
Summary of the method: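 TRHR-expressing HEK293 cells were plated 18 h at 37 °C/5% CO2, loaded with calcium dye 2 h at 37 °C, then given compound in DMSO; fluorescence was read kinetically for 3 min at 1 s intervals.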

[14] = Human pregnane X receptor (PXR) small molecule agonists, qHTS cell viability counter screen (AID 1346977); note: nearly all actives have a fitted effect of over 50% in size; note: potency is the fitted concentration of half-maximal effect
Summary of the method: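 PXR-Luc HepG2 cells in medium with 5% charcoal-stripped FBS were pre-incubated 5hr, then exposed to compounds for 24hr at 37C. Viability was read in the same wells by CellTiter-Fluor fluorescence, reagent added after 23hr with a 1hr incubation.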

[15] = qHTS assay to identify small molecule agonists of the progesterone receptor (PR) signaling pathway - cell viability counter screen (AID 1346799; calls by dose curve; note: nearly all actives have a fitted effect of over 45% in size)
Summary of the method: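 PR-UAS-bla HEK293T cells, 3,000 per well in medium with 2% charcoal-stripped FBS, were preincubated 6 hr at 37C, then exposed to compounds for 16 hr; viability was read as CellTiter-Glo luminescence after 30 min at room temperature.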

[16] = qHTS assay to identify small molecule antagonists of the TGF-beta/Smad signaling pathway - cell viability counter screen (AID 1346824); note: nearly all actives have a fitted effect of over 50% in size
Summary of the method: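 Cytotoxicity counter-screen run in the same wells as the beta-lactamase Smad reporter read: CellTiter-Glo luminescence after 30 min at room temperature. HEK 293T SBE-bla cells had 5 hr compound exposure at 37 C with TGF-beta1 (0.25 ng/mL stock).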

[17] = biological target: Nuclear receptor subfamily 1 group I member 2 (Rattus norvegicus) (UniProt Q9R1A7); test: Rat pregnane X receptor (rPXR) activation by small molecules, qHTS assay (AID 1346983); details: rPXR luciferase reporter cells, One-Glo luminescence, 24 h; max activation: active compounds read high; note: nearly all actives have a fitted effect of over 20% in size
Summary of the method: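 Luminescent readout (One-Glo luciferase, 30 min room temperature) followed 24 hr compound treatment at 37 C of rPXR cells plated 2,000 per well and preincubated 5hr; qHTS format with compounds delivered in DMSO.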

[18] = biological target: Nuclear receptor subfamily 1 group I member 2 (Homo sapiens) (UniProt O75469); test: CYP3A4 induction through human pregnane X receptor (PXR) by small molecules, qHTS assay (AID 1346984); note: nearly all actives have a fitted effect of over 40% in size
Summary of the method: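 DPX-2 cells (HepG2 co-transfected with PXR and CYP3A4 promoter-luciferase) treated with compounds 24 h at 37C; luciferin-IPA CYP3A4 substrate 3uM final added for 3 h, then One-Glo; luminescence read. qHTS format.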

[19] = biological target: Nuclear receptor subfamily 1 group I member 2 (Homo sapiens) (UniProt O75469); test: Human pregnane X receptor (PXR) activation by small molecules, qHTS assay (AID 1346985); note: nearly all actives have a fitted effect of over 40% in size
Summary of the method: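 DPX-2 cells (HepG2 co-transfected with a PXR response element and a CYP3A4-promoter luciferase construct) were seeded at 2,000 per well, rested 5 hr at 37C, then exposed to DMSO-dissolved compounds for 24 hr. Activation was read as luciferase luminescence.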

Nuclear receptor subfamily 1 group I member 2 (Homo sapiens), sequence (O75469 whole entry, looked up): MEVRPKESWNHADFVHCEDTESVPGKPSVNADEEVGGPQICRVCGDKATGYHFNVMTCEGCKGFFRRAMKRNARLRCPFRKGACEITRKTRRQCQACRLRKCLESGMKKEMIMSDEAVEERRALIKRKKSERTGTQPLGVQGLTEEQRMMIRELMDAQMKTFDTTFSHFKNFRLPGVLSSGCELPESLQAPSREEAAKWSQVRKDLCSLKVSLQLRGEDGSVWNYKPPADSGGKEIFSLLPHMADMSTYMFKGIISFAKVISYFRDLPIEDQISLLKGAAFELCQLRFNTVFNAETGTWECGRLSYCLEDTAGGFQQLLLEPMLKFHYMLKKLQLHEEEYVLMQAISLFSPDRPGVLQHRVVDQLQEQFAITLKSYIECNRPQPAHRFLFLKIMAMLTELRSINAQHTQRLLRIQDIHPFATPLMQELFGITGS
Acetylcholinesterase (Homo sapiens), sequence (P22303 whole entry, looked up): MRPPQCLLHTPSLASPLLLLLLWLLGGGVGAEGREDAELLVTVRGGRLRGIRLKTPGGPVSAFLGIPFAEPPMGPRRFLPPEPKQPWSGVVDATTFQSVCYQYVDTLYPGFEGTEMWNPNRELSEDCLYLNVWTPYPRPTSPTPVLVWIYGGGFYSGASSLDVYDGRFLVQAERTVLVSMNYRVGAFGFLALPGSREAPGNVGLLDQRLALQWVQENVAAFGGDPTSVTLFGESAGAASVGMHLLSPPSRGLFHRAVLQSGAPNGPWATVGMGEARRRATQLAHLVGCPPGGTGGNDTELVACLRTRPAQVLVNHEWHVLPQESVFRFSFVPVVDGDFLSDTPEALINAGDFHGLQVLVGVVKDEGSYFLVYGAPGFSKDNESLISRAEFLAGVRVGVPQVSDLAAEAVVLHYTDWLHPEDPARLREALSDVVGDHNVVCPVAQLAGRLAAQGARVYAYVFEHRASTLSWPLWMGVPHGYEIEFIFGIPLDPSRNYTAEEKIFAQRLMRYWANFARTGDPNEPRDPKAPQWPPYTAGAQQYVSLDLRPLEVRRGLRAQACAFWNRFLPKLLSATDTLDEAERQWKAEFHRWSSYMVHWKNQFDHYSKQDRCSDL
Thyrotropin-releasing hormone receptor (Homo sapiens), sequence (P34981 whole entry, looked up): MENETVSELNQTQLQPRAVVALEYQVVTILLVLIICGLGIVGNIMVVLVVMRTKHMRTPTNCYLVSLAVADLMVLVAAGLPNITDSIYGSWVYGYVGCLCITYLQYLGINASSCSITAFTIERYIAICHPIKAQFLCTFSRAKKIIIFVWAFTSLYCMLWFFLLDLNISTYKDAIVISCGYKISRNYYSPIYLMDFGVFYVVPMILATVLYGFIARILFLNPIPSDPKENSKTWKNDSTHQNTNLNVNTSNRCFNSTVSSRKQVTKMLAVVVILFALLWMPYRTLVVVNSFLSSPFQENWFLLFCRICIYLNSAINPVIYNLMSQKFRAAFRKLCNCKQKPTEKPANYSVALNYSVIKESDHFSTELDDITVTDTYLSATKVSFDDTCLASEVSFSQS
Progesterone receptor (Homo sapiens), sequence (P06401 whole entry, looked up): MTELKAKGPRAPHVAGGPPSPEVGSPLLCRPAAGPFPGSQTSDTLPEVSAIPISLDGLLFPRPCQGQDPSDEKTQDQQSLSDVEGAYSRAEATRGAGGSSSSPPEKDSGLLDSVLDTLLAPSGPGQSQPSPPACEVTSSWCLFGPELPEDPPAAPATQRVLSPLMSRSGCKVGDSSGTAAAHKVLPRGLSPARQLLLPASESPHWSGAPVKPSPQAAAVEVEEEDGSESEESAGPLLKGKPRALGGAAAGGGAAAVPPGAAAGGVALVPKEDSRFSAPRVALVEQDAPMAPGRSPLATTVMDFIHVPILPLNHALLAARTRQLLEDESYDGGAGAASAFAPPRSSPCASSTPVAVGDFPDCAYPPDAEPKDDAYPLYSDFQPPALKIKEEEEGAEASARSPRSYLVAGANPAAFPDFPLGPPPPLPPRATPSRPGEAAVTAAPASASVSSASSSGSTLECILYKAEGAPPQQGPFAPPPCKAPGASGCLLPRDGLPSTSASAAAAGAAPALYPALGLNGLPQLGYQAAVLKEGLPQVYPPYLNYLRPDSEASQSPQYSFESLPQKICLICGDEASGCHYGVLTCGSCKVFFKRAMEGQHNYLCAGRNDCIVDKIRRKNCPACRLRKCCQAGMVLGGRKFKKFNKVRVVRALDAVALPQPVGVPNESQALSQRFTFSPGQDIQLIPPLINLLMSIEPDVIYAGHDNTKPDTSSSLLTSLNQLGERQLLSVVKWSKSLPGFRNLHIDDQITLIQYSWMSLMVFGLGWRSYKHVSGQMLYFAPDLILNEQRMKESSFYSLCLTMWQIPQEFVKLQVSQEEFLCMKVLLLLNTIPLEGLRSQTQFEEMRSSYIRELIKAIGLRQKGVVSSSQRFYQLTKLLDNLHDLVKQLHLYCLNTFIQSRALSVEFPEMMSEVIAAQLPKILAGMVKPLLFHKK
Nuclear receptor subfamily 1 group I member 2 (Rattus norvegicus), sequence (Q9R1A7 whole entry, looked up): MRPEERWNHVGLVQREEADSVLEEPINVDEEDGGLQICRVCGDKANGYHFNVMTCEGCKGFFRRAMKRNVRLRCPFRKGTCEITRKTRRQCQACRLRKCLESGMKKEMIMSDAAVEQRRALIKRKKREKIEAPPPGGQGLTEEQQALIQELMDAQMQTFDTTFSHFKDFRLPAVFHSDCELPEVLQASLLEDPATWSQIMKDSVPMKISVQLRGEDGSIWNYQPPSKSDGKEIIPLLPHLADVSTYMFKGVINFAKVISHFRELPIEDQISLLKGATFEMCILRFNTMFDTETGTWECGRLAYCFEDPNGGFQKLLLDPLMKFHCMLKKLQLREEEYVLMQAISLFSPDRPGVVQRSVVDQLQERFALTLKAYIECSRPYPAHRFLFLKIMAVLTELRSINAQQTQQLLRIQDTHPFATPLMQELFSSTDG

SMILES | Potency [1] | Potency [2] | outcome [3] | outcome [4] | Potency [5] | Potency [6] | Potency [7] | Potency [8] | Potency [9] | Potency [10] | Potency [11] | outcome [12] | outcome [13] | Potency [14] | Potency [15] | Potency [16] | max activation [17] | Potency [18] | Potency [19]
Nc1ccccc1Cl | inactive | inactive | inactive | inactive | inactive | inactive | inactive | inactive | inactive | inactive |  |  |  |  |  |  |  |  | 
c1cc[c]([Hg][c]2ccccc2)cc1 |  | inactive | inactive | inactive | inactive | 68.6 µM (active) | inactive | inactive | 10.9 µM (active) | inactive | inactive | inactive | inactive | 68.6 µM (active) |  |  |  |  | 
COc1cc2c(cc1OC)[C@@]13CCN4CC5=CCO[C@H]6CC(=O)N2[C@H]1[C@H]6[C@H]5C[C@H]43 | inactive | inactive | inactive | inactive | inactive | inactive | inactive | inactive |  | inactive |  | inactive |  | inactive | inactive | inactive | -4.15% | inactive | 
COc1ccc2c(c1OC)CN1CCc3cc4c(cc3C1C2)OCO4 (centres undefined) |  | inactive | inactive | inactive | inactive |  | inactive | inactive | inactive | 8.71 µM (active) |  |  | inactive | inactive | inactive | inactive | 0.596% | inactive | inactive
CC(COc1ccc(Oc2ccccc2)cc1)Oc1ccccn1 (centres undefined) |  |  | inactive | inactive | inactive | inactive | inactive | inactive | 17.2 µM (active) | inactive | inactive |  | inactive | inactive |  |  |  |  | 
N#CCBr | inactive | inactive | inactive | inactive | inactive | inactive | inactive | inactive | inactive | inactive |  | inactive | inactive | inactive |  |  |  |  | 
Clc1cccc(N2CCNCC2)c1 | inactive |  | inactive | inactive | inactive | inactive | inactive | inactive |  | inactive | inactive |  |  |  |  |  |  |  | 
Nc1cc(Cl)ccc1O |  | inactive | inactive | inactive | inactive | 29.6 µM (active) | inactive |  |  | inactive | inactive | inactive |  |  | inactive | inactive |  |  | 
O=C(Nc1ccccc1)N(Cc1ccc(Cl)cc1)C1CCCC1 |  | inactive | inactive | inactive | inactive |  | inactive |  | 6.11 µM (active) | inactive | inactive | inactive |  |  |  | inactive |  |  | 
COc1cc(OC)nc(Oc2cccc(Oc3nc(OC)cc(OC)n3)c2C(=O)O)n1 | inactive | inactive | inactive | inactive | inactive | inactive | inactive | inactive |  | inactive |  | inactive | inactive |  |  |  |  |  | 
ClC(Cl)Br |  | inactive | inactive | inactive | inactive | inactive | inactive | inactive | inactive | inactive | inactive |  |  | inactive |  |  |  |  | 
